The values below come from PubChem BioAssay AID485276 (Southern Research Specialized Biocontainment Screening …, 2010).

This assay is described as follows: SV40 cytopathic effect inhibition and cytotoxicity, confirmation, BSC cells, set 3 (AID 485276).

The structures appear in SMILES notation. Measured potencies and affinities stand elsewhere. Calls of active or inactive are those of the source. The rule behind the calls is not given here.

Regarding `Oc1ccc(Cc2ccc(O)cc2)cc1`, the compound was classed as inactive.
